Experimental data reported in the supplement of paper PMC8728848.
Shown is part of a subset that was picked to be rich in the strongest signals.

Experiments:
Assay in all cases: glycan array binding signal (z-score within array); higher = stronger binding
Details in all cases: glycan notation: IUPAC condensed, linker removed
Fuc(a1-2)Gal = target: Fuc(a1-2)Gal
Outline: (§1)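 The binding signal is a Z-score computed within each array and averaged over linkers. Arrays of the same protein sequence at different concentrations or buffers were also averaged together. Data originate from 3228 arrays in the Consortium for Functional Glycomics database, kept only where the protein sequence was available.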

Fuc(a1-2)Gal(b1-3)GlcNAc = target: Fuc(a1-2)Gal(b1-3)GlcNAc
Outline: as §1

[1] = target: Fuc(a1-2)Gal(b1-3)GlcNAc(b1-3)[Gal(b1-4)GlcNAc(b1-6)]Gal(b1-4)Glc
Outline: as §1

[2] = target: Fuc(a1-2)Gal(b1-3)[Fuc(a1-4)]GlcNAc
Outline: as §1

[3] = target: Fuc(a1-2)Gal(b1-4)Fuc(a1-3)]GlcNAc(b1-2)Man(a1-3)[Fuc(a1-2)Gal(b1-4)[Fuc(a1-3)]GlcNAc(b1-2)Man(a1-6)]Man(b1-4)GlcNAc(b1-4)GlcNAc
Outline: as §1

[4] = target: Fuc(a1-2)Gal(b1-4)GlcNAc6S
Outline: as §1

[5] = target: Fuc(a1-2)[Gal(a1-3)]Gal(b1-4)GlcNAc(b1-6)GalNAc
Outline: as §1

[6] = target: Fuc(a1-2)[GalNAc(a1-3)]Gal(b1-3)GalNAc(b1-3)Gal(a1-4)Gal(b1-4)Glc
Outline: as §1

[7] = target: Fuc(a1-2)[GalNAc(a1-3)]Gal(b1-3)GlcNAc(b1-6)GalNAc
Outline: as §1

[8] = target: Gal(a1-3)[Gal(a1-4)]Gal(b1-4)GlcNAc
Outline: as §1

[9] = target: Gal(b1-3)GlcNAc(a1-3)Gal(b1-4)GlcNAc
Outline: as §1

Gal(b1-3)GlcNAc(b1-2)Man = target: Gal(b1-3)GlcNAc(b1-2)Man
Outline: as §1

[10] = target: Gal(b1-3)[Fuc(a1-4)]GlcNAc(b1-2)Man
Outline: as §1

[11] = target: Gal(b1-3)[Fuc(a1-4)]GlcNAc(b1-3)Gal(b1-3)[Fuc(a1-4)]GlcNAc
Outline: as §1

[12] = target: Gal(b1-3)[Neu5Ac(b2-6)]GalNAc
Outline: as §1

Gal(b1-4)GlcNAc = target: Gal(b1-4)GlcNAc
Outline: as §1

[13] = target: Gal(b1-4)GlcNAc(b1-2)[Gal(b1-4)GlcNAc(b1-4)]Man(a1-3)[GlcNAc(b1-4)][Gal(b1-4)GlcNAc(b1-2)Man(a1-6)]Man(b1-4)GlcNAc(b1-4)GlcNAc
Outline: as §1

[14] = target: Gal(b1-4)GlcNAc(b1-3)Gal(b1-4)GlcNAc(b1-2)Man(a1-3)[Gal(b1-4)GlcNAc(b1-3)Gal(b1-4)GlcNAc(b1-2)Man(a1-6)]Man(b1-4)GlcNAc(b1-4)GlcNAc
Outline: as §1

[15] = target: Gal(b1-4)GlcNAc(b1-3)Gal(b1-4)GlcNAc(b1-3)Gal(b1-4)GlcNAc(b1-2)Man(a1-3)[Gal(b1-4)GlcNAc(b1-3)Gal(b1-4)GlcNAc(b1-3)Gal(b1-4)GlcNAc(b1-2)Man(a1-6)]Man(b1-4)GlcNAc(b1-4)GlcNAc
Outline: as §1

[16] = target: GalNAc(b1-4)GlcNAc(b1-2)Man
Outline: as §1

Glc(a1-6)Glc(a1-6)Glc = target: Glc(a1-6)Glc(a1-6)Glc
Outline: as §1

[17] = target: GlcNAc(a1-4)Gal(b1-4)GalNAc
Outline: as §1

[18] = target: GlcNAc(a1-4)Gal(b1-4)GlcNAc(b1-3)Gal(b1-4)GlcNAc
Outline: as §1

[19] = target: GlcNAc(a1-6)Gal(b1-4)GlcNAc
Outline: as §1

[20] = target: GlcNAc(b1-3)Gal(b1-4)GlcNAc(b1-3)Gal(b1-4)GlcNAc(b1-2)Man(a1-3)[GlcNAc(b1-3)Gal(b1-4)GlcNAc(b1-3)Gal(b1-4)GlcNAc(b1-2)Man(a1-6)]Man(b1-4)GlcNAc(b1-4)GlcNAc
Outline: as §1

[21] = target: GlcNAc(b1-3)Gal(b1-4)GlcNAc(b1-3)Gal(b1-4)GlcNAc(b1-2)[GlcNAc(b1-3)Gal(b1-4)GlcNAc(b1-3)Gal(b1-4)GlcNAc(b1-6)]Man(a1-6)[GlcNAc(b1-3)Gal(b1-4)GlcNAc(b1-3)Gal(b1-4)GlcNAc(b1-2)Man(a1-3)]Man(b1-4)GlcNAc(b1-4)[Fuc(a1-6)]GlcNAc
Outline: as §1

[22] = target: GlcNAc(b1-3)Gal(b1-4)GlcNAc(b1-3)Gal(b1-4)GlcNAc(b1-3)Gal(b1-4)GlcNAc(b1-2)[GlcNAc(b1-3)Gal(b1-4)GlcNAc(b1-3)Gal(b1-4)GlcNAc(b1-3)Gal(b1-4)GlcNAc(b1-6)]Man(a1-6)[GlcNAc(b1-3)Gal(b1-4)GlcNAc(b1-3)Gal(b1-4)GlcNAc(b1-3)Gal(b1-4)GlcNAc(b1-2)Man(a1-3)]Man(b1-4)GlcNAc(b1-4)[Fuc(a1-6)]GlcNAc
Outline: as §1

[23] = target: GlcNAc(b1-4)GlcNAc(b1-4)GlcNAc
Outline: as §1

[24] = target: GlcNAc6S(b1-3)Gal(b1-4)GlcNAc
Outline: as §1

[25] = target: Man(a1-2)Man(a1-2)Man(a1-6)[Man(a1-3)]Man
Outline: as §1

Man(a1-2)Man(a1-3)Man = target: Man(a1-2)Man(a1-3)Man
Outline: as §1

[26] = target: Man(a1-2)Man(a1-6)[Man(a1-3)]Man(a1-6)[Man(a1-2)Man(a1-2)Man(a1-3)]Man
Outline: as §1

[27] = target: Neu5Ac(a2-3)Gal(b1-3)GlcNAc(b1-2)Man
Outline: as §1

[28] = target: Neu5Ac(a2-3)Gal(b1-3)GlcNAc(b1-2)Man(a1-3)[GlcNAc(b1-4)][Neu5Ac(a2-3)Gal(b1-3)GlcNAc(b1-2)Man(a1-6)]Man(b1-4)GlcNAc(b1-4)GlcNAc
Outline: as §1

[29] = target: Neu5Ac(a2-3)Gal(b1-3)[Neu5Ac(a2-6)]GlcNAc(b1-3)[Fuc(a1-3)[Gal(b1-4)]GlcNAc(b1-6)]Gal(b1-4)Glc
Outline: as §1

[30] = target: Neu5Ac(a2-3)Gal(b1-4)GlcNAc(b1-2)Man(a1-3)[GlcNAc(b1-4)][Neu5Ac(a2-3)Gal(b1-4)GlcNAc(b1-2)Man(a1-6)]Man(b1-4)GlcNAc(b1-4)GlcNAc
Outline: as §1

[31] = target: Neu5Ac(a2-3)Gal(b1-4)GlcNAc(b1-3)Gal(b1-4)GlcNAc(b1-3)Gal(b1-4)GlcNAc(b1-2)Man(a1-3)[Neu5Ac(a2-3)Gal(b1-4)GlcNAc(b1-3)Gal(b1-4)GlcNAc(b1-3)Gal(b1-4)GlcNAc(b1-2)Man(a1-6)]GalNAc
Outline: as §1

[32] = target: Neu5Ac(a2-3)Gal(b1-4)GlcNAc(b1-3)Gal(b1-4)GlcNAc(b1-6)[Gal(b1-3)]GalNAc
Outline: as §1

[33] = target: Neu5Ac(a2-3)Gal(b1-4)GlcNAc(b1-6)GalNAc
Outline: as §1

[34] = target: Neu5Ac(a2-3)Gal(b1-4)GlcNAc(b1-6)[Gal(b1-3)]GalNAc
Outline: as §1

[35] = target: Neu5Ac(a2-3)[GalNAc(b1-4)]Gal(b1-4)GlcNAc
Outline: as §1

[36] = target: Neu5Ac(a2-3)[Neu5Ac(a2-6)]GalNAc
Outline: as §1

Neu5Ac(a2-6)Gal(b1-4)Glc = target: Neu5Ac(a2-6)Gal(b1-4)Glc
Outline: as §1

[37] = target: Neu5Ac(a2-6)Gal(b1-4)GlcNAc(b1-2)Man(a1-3)[Neu5Ac(a2-6)Gal(b1-4)GlcNAc(b1-2)Man(a1-6)]Man(b1-4)GlcNAc(b1-4)[Fuc(a1-6)]GlcNAc
Outline: as §1

[38] = target: Neu5Ac(a2-6)Gal(b1-4)GlcNAc(b1-2)Man(a1-6)[Man(a1-3)]Man(b1-4)GlcNAc(b1-4)GlcNAc
Outline: as §1

[39] = target: Neu5Ac(a2-6)Gal(b1-4)GlcNAc(b1-2)[Neu5Ac(a2-6)Gal(b1-4)GlcNAc(b1-4)]Man(a1-3)[GlcNAc(b1-4)][Neu5Ac(a2-6)Gal(b1-4)GlcNAc(b1-2)[Neu5Ac(a2-6)Gal(b1-4)GlcNAc(b1-6)]Man(a1-6)]Man(b1-4)GlcNAc(b1-4)GlcNAc
Outline: as §1

[40] = target: Neu5Ac(a2-6)Gal(b1-4)GlcNAc(b1-3)Gal(b1-3)GlcNAc
Outline: as §1

[41] = target: Neu5Ac(a2-6)Gal(b1-4)GlcNAc(b1-3)Gal(b1-4)GlcNAc(b1-3)Gal(b1-4)GlcNAc(b1-2)Man(a1-3)[Neu5Ac(a2-6)Gal(b1-4)GlcNAc(b1-3)Gal(b1-4)GlcNAc(b1-3)Gal(b1-4)GlcNAc(b1-2)Man(a1-6)]GalNAc
Outline: as §1

[42] = target: Neu5Gc(a2-3)Gal(b1-3)[Fuc(a1-4)]GlcNAc
Outline: as §1

B1: Als3-N (Candida albicans) (protein)
chain: KTITGVFNSFNSLTWSNAATYNYKGPGTPTWNAVLGWSLDGTSASPGDTFTLNMPCVFKFTTSQTSVDLTAHGVKYATCQFQAGEEFMTFSTLTCTVSNTLTPSIKALGTVTLPLAFNVGGTGSSVDLEDSKCFTAGTNTVTFNDGGKKISINVDFERSNVDPKGYLTDSRVIPSLNKVSTLFVAPQCANGYTSGTMGFANTYGDVQIDCSNIHVGITKGLNDWNYPVSSESFSYTKTCSSNGIFITYKNVPAGYRPFVDAYISATDVNSYTLSYANEYTCAGGYWQRAPFTLRWTGYRNSDAGSNGIVIVATTRTVTDSTTAVTTLPFDPNRDKTKTIEILKPIPTTTITTSYVGVTTSYLTKTAPIGETATVIVDIPYHTTTTVTSKWTGTITSTTTHTNPTDSIDTVIVQVP
glycan array binding signal (z-score) (Fuc(a1-2)Gal): -0.276 | glycan array binding signal (z-score) (Fuc(a1-2)Gal(b1-3)GlcNAc): -0.288 | glycan array binding signal (z-score) [1]: -0.291 | glycan array binding signal (z-score) [2]: -0.271 | glycan array binding signal (z-score) [3]: 2.75 | glycan array binding signal (z-score) [4]: -0.257 | glycan array binding signal (z-score) [5]: -0.082 | glycan array binding signal (z-score) [6]: -0.14 | glycan array binding signal (z-score) [7]: -0.223 | glycan array binding signal (z-score) [8]: -0.221 | glycan array binding signal (z-score) [9]: 2.03 | glycan array binding signal (z-score) (Gal(b1-3)GlcNAc(b1-2)Man): 0.065 | glycan array binding signal (z-score) [10]: 0.115 | glycan array binding signal (z-score) [11]: 2.42 | glycan array binding signal (z-score) [12]: 0.915 | glycan array binding signal (z-score) (Gal(b1-4)GlcNAc): -0.168 | glycan array binding signal (z-score) [13]: -0.288 | glycan array binding signal (z-score) [14]: 8.26 | glycan array binding signal (z-score) [15]: 3.26 | glycan array binding signal (z-score) [16]: 0.231 | glycan array binding signal (z-score) (Glc(a1-6)Glc(a1-6)Glc): -0.244 | glycan array binding signal (z-score) [17]: -0.081 | glycan array binding signal (z-score) [18]: -0.232 | glycan array binding signal (z-score) [19]: -0.233 | glycan array binding signal (z-score) [20]: 3.11 | glycan array binding signal (z-score) [21]: 2.36 | glycan array binding signal (z-score) [22]: 3.08 | glycan array binding signal (z-score) [23]: -0.099 | glycan array binding signal (z-score) [24]: -0.1 | glycan array binding signal (z-score) [25]: -0.257 | glycan array binding signal (z-score) (Man(a1-2)Man(a1-3)Man): -0.226 | glycan array binding signal (z-score) [26]: -0.361 | glycan array binding signal (z-score) [27]: -0.29 | glycan array binding signal (z-score) [28]: -0.11 | glycan array binding signal (z-score) [29]: -0.237 | glycan array binding signal (z-score) [30]: -0.08 | glycan array binding signal (z-score) [31]: 4.72 | glycan array binding signal (z-score) [32]: 0.08 | glycan array binding signal (z-score) [33]: -0.202 | glycan array binding signal (z-score) [34]: -0.233 | glycan array binding signal (z-score) [35]: 2.21 | glycan array binding signal (z-score) [36]: -0.049 | glycan array binding signal (z-score) (Neu5Ac(a2-6)Gal(b1-4)Glc): -0.187 | glycan array binding signal (z-score) [37]: -0.102 | glycan array binding signal (z-score) [38]: -0.309 | glycan array binding signal (z-score) [39]: -0.151 | glycan array binding signal (z-score) [40]: -0.283 | glycan array binding signal (z-score) [41]: 2.56 | glycan array binding signal (z-score) [42]: -0.341
